Test results taken from the supplement of paper PMC6555819.

Key:
Test in all cases: PBM binding z-score (relative to random genomic background probes); higher = stronger binding; sequences stand for … in GC…GCGATTGACAGCGTAGAATGAAGG
[1] = test system: FXR:RXRa (NR concentration 270 nM, RXRa partner concentration 90 nM)
Procedure, shortened: (§1)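 Random background probes are the reference for binding z-scores. These scores derive from regression-normalized fluorescence on custom Agilent 4×180K protein-binding microarrays incubated 1 h with ligand-free nuclear receptor dimers. Binding was detected with antibodies against each partner (one per run).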

[2] = test system: LXRa:RXRa (NR concentration 270 nM, RXRa partner concentration 90 nM)
Procedure, shortened: as §1

[3] = test system: LXRa homodimer (NR concentration 270 nM)
Procedure, shortened: as §1

[4] = test system: LXRb:RXRa (NR concentration 270 nM, RXRa partner concentration 90 nM)
Procedure, shortened: as §1

[5] = test system: LXRb homodimer (NR concentration 270 nM)
Procedure, shortened: as §1

[6] = test system: PPARa:RXRa (NR concentration 270 nM, RXRa partner concentration 90 nM)
Procedure, shortened: as §1

[7] = test system: PPARg:RXRa (NR concentration 180 nM, RXRa partner concentration 90 nM)
Procedure, shortened: as §1

[8] = test system: PPARg:RXRa 270nM:90nM, anti-RXR (NR concentration 270 nM, RXRa partner concentration 90 nM)
Procedure, shortened: as §1

[9] = test system: PPARg:RXRa 30nM:10nM, anti-RXR (NR concentration 30 nM, RXRa partner concentration 10 nM)
Procedure, shortened: as §1

[10] = test system: PPARg:RXRa 90nM:30nM, anti-RXR (NR concentration 90 nM, RXRa partner concentration 30 nM)
Procedure, shortened: as §1

Sequence	PBM binding z-score [1]	PBM binding z-score [2]	PBM binding z-score [3]	PBM binding z-score [4]	PBM binding z-score [5]	PBM binding z-score [6]	PBM binding z-score [7]	PBM binding z-score [8]	PBM binding z-score [9]	PBM binding z-score [10]
TCTTGTAGATCAAAGGTTAAGAAGGCCGAAGCCT	1.58	2.1	-0.0136	1.83	-0.281	4.6	8.22	8.32	9.13	9.04
CGAACTCGGTCAGAACAGGACAGTGAAGGATGAT	0.127	0.0151	0.0405	-0.32	-0.669	0.415	0.904	0.142	0.197	0.033
ACTAGTTGGTCATCTGAGGTCACACACAATTCGG	3.47	5.26	5.1	4.09	1.65	3.98	2.52	2.62	1.13	2.05
CCTCGGAGGACAGATGGTCAGAGCTGTCCGCTTT	-0.143	-0.35	-0.187	-0.927	-0.896	-0.597	-0.644	-0.669	-1.17	-0.907
TCTTGTAGATCAACAGGAGGTTAAAAAAGATCGA	0.243	2	0.321	1.34	-0.17	1.54	0.116	1.59	2.66	2.31
CCTACTGGGCCAAAAAGATCATTGATGCCGATAA	-0.2	-0.313	-0.155	-0.481	-0.601	0.11	0.525	0.504	-0.0196	0.372
CCTTACGGGTCACTCCAGGTGATAGCATCGGAGT	5.24	5.98	0.158	3.34	-0.0681	4.26	3.57	3.66	1.31	2.64
GCGACTGGGGCATCAGCAGGTTACTATAACTTAA	0.0216	-0.0377	-0.448	0.689	-0.343	1.27	0.884	1.05	-0.238	0.594
AATACAGGGTCATCGTAGGCAAGAGTACGCACAG	7.68	6.03	2.1	4.59	1.4	5.83	7	6.27	3.31	4.97
CCTAGTTGGTCAGGAGATCACACACCGGATATGA	0.118	0.263	0.478	0.0659	0.414	0.215	1.01	0.651	0.236	0.432
TCTAGTTGGTCGAAGGTCACACACTCGAAATGCG	2.91	3.2	1.24	3.38	0.802	4.57	7.43	7.58	6.89	7.98
CCTCGCAGGACAGAAGGTCAGAGCTGTCCGCTTT	1.07	1.44	0.197	1.13	-0.678	1.86	-0.29	0.666	-0.929	0.0497
ATATGTAGGTTATCGGGTCACTCAGTTTGCGCAT	2.62	2.95	1.49	2.89	1.3	5.02	7.63	6	3.64	5.8
CCGAGTAGGTTATGGGGCATTGAGGCAACGGTGA	0.345	0.579	-0.265	0.437	-0.0283	2.09	3.48	4.63	2.18	4.57
ATCGAAAGGTCGAGGGTGAGTATACCCACCCGAA	4.29	3.45	0.143	2.57	0.248	4.67	3.72	4.25	1.3	3.04
CATACAGGGTCAGCTAGGCCTGAGTAGGGACGGC	4.59	2.64	-0.384	1.79	0.0921	4.12	3.11	2.94	0.751	1.89
TGTCAAAGTTCAAAGGTAGCGTAAGTATCCACAC	6.72	6.04	4.44	4.05	1.42	5.57	8.17	7.45	4.48	7.05
CCAGACAGTTGAGAAGGTAACTCAGCCTCGATTA	0.18	0.172	0.398	0.125	0.336	0.142	0.175	-0.218	0.0704	0.0662
CCTACTGGGCCAAAGTCATTGATCAGTCAAAGCA	-0.681	-0.266	-0.412	-0.243	-1.2	0.687	1.42	2.53	0.485	1.74
ATCTCTAGGGAAAAGTTCAGTGAATCCCGAGGAT	-0.0297	0.401	0.405	0.302	0.328	2.67	4.59	5.66	3.84	5.64
ATCTCTAGGGAAGACTCAGTTCAGTGAAGAACGC	-0.235	0.0835	0.196	-0.00503	0.414	-0.566	-0.0585	-0.317	-0.477	-0.307
TCTCGGTGGACACGAAGGTCAGAGCTTTCCAGAG	0.952	0.962	0.157	1.36	-0.833	2.04	0.78	2.38	2.3	2.3
CCGACTGGGGCCGAAAGGTTACCATACCATCCGG	0.707	0.858	-0.0944	1.08	-1.22	2.02	1.09	1.84	0.177	1.26
CAAACTAGGTCAAATGTCAAAGTCGAGCCAACCA	5.99	4.61	1.45	3.78	1.49	6.77	11.8	9.72	9.92	10.8
CCTTACGGGTCATTGACAGGTTATAGCATTTGGA	5.92	4.79	1.1	3.85	0.271	5.27	3.6	4.06	1.55	2.75

Sequence	PBM binding z-score [1]	PBM binding z-score [2]	PBM binding z-score [3]	PBM binding z-score [4]	PBM binding z-score [5]	PBM binding z-score [6]	PBM binding z-score [7]	PBM binding z-score [8]	PBM binding z-score [9]	PBM binding z-score [10]
TATATAGGGTCAAAGGCCAGAGTACGAATGTCGA	7.32	6.1	2.48	5.05	2.01	6.35	8.65	7.34	5.8	7.54
GCTTGTAGAGCAAGGTTAAGAAAGACTAAGCTAA	-0.0313	0.442	-0.567	0.174	-1.28	1.5	1.41	2.77	0.817	2.03
ATCTCTAGGTAACCAAGCTCAGTGAATGCCGAAC	0.0567	-0.156	-0.0842	-0.416	0.643	0.0797	0.181	0.28	-0.0374	0.235
TCACCAAGGTGAAAGGTCGTTGATGCACGCCTTG	3.32	3.01	-0.0102	2.68	-0.932	5.28	7.74	7.39	6.81	7.43
CCTCCAAGGTCAATGCTAGGTCAGTGAAAGCATT	6.43	5.53	2.29	4.51	1.02	5.22	3.95	4.93	1.2	3.28
AGAATGAGGTTATTTAGATCAGGGAATTGCGGTC	2.23	1.9	0.538	1.56	0.456	2.9	1.33	1.89	0.586	1.17
GGTGCTAGGTCAACTGATGGTCAGCTAAAGCTCG	4.46	3.2	0.481	2.17	0.109	3.84	3.55	3.81	0.998	2.53
ATCTCTACGTAAAAGTTCAGTGAATCCCGAGGAT	0.535	1.12	1.27	0.881	1.33	0.835	0.595	1.55	0.654	1.25
CGAGCGAGGGCATGAGTTGATAGCAAATGCCGAT	0.5	0.467	-0.292	0.175	-1.07	0.945	0.571	0.44	-0.503	0.0146
ATCTCTAGGTAACCAAGTTCAATGAATGCCGAAC	0.814	1.63	1.7	1.34	1.25	1.76	1.26	1.15	0.497	0.824
TTACCAAGGTGAAGGTCGTTGGTCCCTCTGTAGA	1.16	1.1	-0.0893	1.2	-0.734	2.45	2.79	4.07	1.8	3.33
CGTCCAAGGACAGCAGGTCAGTGAAAGCGACGTG	0.0413	-0.0225	-0.497	-0.229	-1.12	0.599	0.186	-0.344	-0.721	-0.226
GCTAGCAGGCCATTTGGGTCTCTCAATGACGGGC	-0.43	-0.541	-0.417	-0.913	-1.24	-0.217	-0.0162	-0.509	-1.01	-0.9
CAAACTAGGTCACGGAAGGTCAAAGTCGAATGAC	7.44	7.64	6.7	6.73	1.71	6.26	10.3	8.41	7.26	8.7
TATACAGGGTCACAGGCCAGAGTACGAATGTCGA	7.56	5.94	2.06	4.84	2.2	6.06	8.05	6.76	3.77	5.75
ACCTCTAGGTAAGACTCAGTTCAGTGAAGAACGC	-0.0705	-0.143	-0.072	-0.301	0.0183	-0.0817	0.0418	0.031	-0.00405	-0.257
ACTAGTTGGGCAGCTGAGGTCACACACAATTCGG	2.42	2.48	1.5	2.74	0.155	3.31	1.34	1.8	0.192	1.26
ATCTCTAGGTAAAAGTACAGTGAATCCCGAGGAT	0.212	0.0141	0.0637	-0.267	0.728	0.877	1.98	3.02	1.49	3.07
CCGAGTAGGTCATGGGGCATTCAGGCAACGGTGA	4.82	3.04	0.422	2.42	-0.503	4.92	8.14	7.29	6.6	7.69
TAGCCTAGGTCAGATCGTGCCAGTATACGCTATA	1.53	1.21	-0.412	1.06	0.00468	1.91	0.806	0.67	0.0687	0.244
TTACCAAGGGGAAAGGTCGTTGATGCACGCCTTG	1.39	1.85	-0.0678	1.81	-0.739	3.79	5.27	6.57	4.47	6.82
TCTCGGATGACACGAAGGTCAGAGCTTTCCAGAG	2.3	1.55	0.495	1.4	-0.796	2.24	0.758	2.21	2.77	2.56
ATATGTAGGTTAAGGATCATTCAGGTTGGTTCGC	0.726	1.25	0.404	1.18	0.352	4.46	8.08	7.41	6.08	8.34
CGACCAAGGTCAGCAGGTCAGTGAAAGCGACGTG	5.71	3.43	-0.15	2.77	-0.923	4.85	4.53	4.43	1.12	3.02
